Data from PubChem BioAssay (Tox21).
Records with an inconclusive call do not appear. Activity calls are given as the source filed them. Unless noted, calls come from the whole dose curve.

Assays:
[1] = Nuclear factor erythroid 2-related factor 2/antioxidant responsive element (Nrf2/ARE) small molecule agonists: qHTS cell viability counter screen in human keratinocytes (AID 1919968; active = well fitted curve in the direction sought with a large enough effect in the repeat runs; an effect the other way counts as inactive or inconclusive; note: nearly all actives have a fitted effect of over 55% in size; note: potency is the fitted concentration of half-maximal effect)
In short: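 KeratinoSens HaCaT cells, 1,500/well, preincubated 5 h, then exposed to compounds in DMSO for 23 h at 37 C/5% CO2. Viability read as CellTiter-Fluor fluorescence after 1 h, in the same wells as the ARE-luciferase read.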

[2] = Nuclear factor erythroid 2-related factor 2/antioxidant responsive element (Nrf2/ARE) small molecule agonists: luciferase reporter gene qHTS assay in human keratinocytes (AID 1919969); note: nearly all actives have a fitted effect of over 35% in size; note: potency is the fitted concentration of half-maximal effect
[3] = target: KiSS-1 receptor (Homo sapiens) (UniProt Q969F8); assay: Human kisspeptin (KISS1R) small molecule agonists, calcium flux assay in KISS1R-HEK293 cells (AID 1920064; active = well fitted curve in the direction sought with a large enough effect in the repeat runs; an effect the other way counts as inactive or inconclusive)
In short: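 HEK293 cells stably expressing human KISS1R were loaded with calcium dye for 1 h at 37 C, then given compound; fluorescence (Ex/Em 480/540) was read kinetically for 3 min. Fifteen concentrations, triplicate.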

[4] = G protein-coupled receptor (GPCR) small molecule agonists, calcium flux assay: HEK293 wild type cell line counter screen (AID 1920065); note: potency is the fitted concentration of half-maximal effect
In short: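 Wild-type HEK293 cells plated 18 h, loaded with calcium dye 1 h at 37 C, then compounds added in agonist mode (ATP as positive control). Kinetic fluorescence Ex/Em 480/540 recorded 3 min at 1 sec intervals; 15 concentrations, triplicate.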

[5] = p53 small molecule agonists, cell-based qHTS assay with human liver microsomes: qHTS cell viability counter screen (AID 1963579); note: nearly all actives have a fitted effect of over 45% in size; note: potency is the fitted concentration of half-maximal effect
In short: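 Viability of p53RE-bla cells is measured as CellTiter-Glo luminescence following a 16 h, 37 C incubation with compound, liver microsomes from human donors and NADPH.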

[6] = p53 small molecule agonists, cell-based qHTS assay with rat liver microsomes: qHTS cell viability counter screen (AID 1963580); note: nearly all actives have a fitted effect of over 45% in size
In short: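 Viability is assessed in parallel with the p53 reporter read: HCT-116 p53RE-bla cells receive compounds plus rat microsomes and NADPH (0.5 mg/mL final apiece), incubate 16 h at 37 C, and then CellTiter-Glo luminescence is recorded.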

[7] = p53 small molecule agonists, cell-based qHTS assay: qHTS cell viability counter screen (AID 1963581); note: nearly all actives have a fitted effect of over 45% in size; note: potency is the fitted concentration of half-maximal effect
In short: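 p53RE-bla HCT-116 cells, compounds added 5 h after plating and incubated 16 h at 37 C. Cytotoxicity measured in the same wells as intracellular ATP by CellTiter-Glo luminescence after 30 min at room temperature.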

[8] = target: 5-hydroxytryptamine receptor 2A (Homo sapiens) (UniProt P28223); assay: 5-hydroxytryptamine receptor 2A (HTR2A) small molecule antagonists, cell-based qHTS assay (AID 1963586); note: nearly all actives have a fitted effect of over 45% in size; note: potency is the fitted concentration of half-maximal effect
In short: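 Antagonist-mode intracellular calcium assay: DOI (4 nM) added after 5 min compound pre-incubation at room temperature to dye-loaded HTR2A-CHO cells. Fluorescence followed for 3 min, sampled every second.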

[9] = target: Muscarinic acetylcholine receptor M1 (Homo sapiens) (UniProt P11229); assay: Cholinergic receptor muscarinic 1 (CHRM1) small molecule antagonists, cell-based qHTS assay (AID 1963588); note: nearly all actives have a fitted effect of over 40% in size
In short: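 CHRM1-CHO calcium-flux assay, antagonist mode. Cells were seeded 18 h, dye-loaded 1 h at 37 C and given compound for 5 min at RT, then acetylcholine was added at 50nM. FDSS fluorescence was read 3 min; 15 concentrations, three runs.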

[10] = target: Muscarinic acetylcholine receptor M1 (Homo sapiens) (UniProt P11229); assay: Cholinergic receptor muscarinic 1 (CHRM1) small molecule agonists, cell-based qHTS assay (AID 1963589); note: nearly all actives have a fitted effect of over 35% in size
In short: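 CHO cells stably expressing human CHRM1 were loaded with calcium dye for 1 h at 37 C, then compound was added in agonist mode. Intracellular calcium fluorescence was followed kinetically at 1 s intervals. Fifteen concentrations were tested in three independent runs.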

[11] = target: D(2) dopamine receptor (Homo sapiens) (UniProt P14416); assay: Dopamine D2 receptor (DRD2) small molecule agonists, cell-based qHTS assay (AID 1963594); note: nearly all actives have a fitted effect of over 35% in size
In short: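 HEK293 cells stably expressing human DRD2, pre-treated with PDE inhibitor Ro20-1724 (0.1 mM final) and compound 10 min at room temperature, then stimulated with NKH477 (200nM […]) for 30 min. cAMP read by HTRF (665/620 nm).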

[12] = p53 small molecule agonists, cell-based qHTS assay with human liver microsomes (AID 1963577);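 note: p53 response element beta-lactamase reporter cells with liver microsomes plus NADPH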
In short: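 HLM-supplemented p53RE-bla reporter assay: 16 h compound exposure at 37 C, microsomes and NADPH each 0.5 mg/mL final, read by fluorescence intensity.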

[13] = p53 small molecule agonists, cell-based qHTS assay (AID 1963582; active = well fitted activation curve with a large enough effect in the signal ratio in the repeat runs, not every such curve was filed as active; the % refers to the signal ratio; note: potency is the fitted concentration of half-maximal effect)
In short: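 p53RE-bla reporter cells, compounds added in DMSO after 5 h plating, incubated 16 h at 37 C. Beta-lactamase read via 2 h room-temperature LiveBLAzer B/G FRET substrate, fluorescence intensity.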

[14] = target: 5-hydroxytryptamine receptor 2A (Homo sapiens) (UniProt P28223); assay: 5-hydroxytryptamine receptor 2A (HTR2A) small molecule agonists, cell-based qHTS assay (AID 1963587); note: nearly all actives have a fitted effect of over 30% in size; note: potency is the fitted concentration of half-maximal effect
In short: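 CHO cells stably expressing human HTR2A, plated 18 h, loaded with calcium dye 1 h at 37 C. Agonist mode: compounds added and intracellular calcium fluorescence recorded kinetically for 2 min at 1 sec intervals.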

[15] = cAMP Responsive Elements (CRE) small molecule agonists, cell-based qHTS assay (AID 1963590)
In short: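 CRE-bla HEK 293T cells, 2,000/well in DMEM with 10% dialyzed FBS and 25 mM HEPES, pre-incubated 18 h at 37 C, then exposed to compound 3 h at 37 C. Beta-lactamase reporter read with LiveBLAzer B/G FRET substrate after 2 h at room temperature.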

[16] = target: Beta-2 adrenergic receptor (Homo sapiens) (UniProt P07550); assay: Adrenergic beta2 receptor (ADRB2) small molecule antagonists, cell-based qHTS assay (AID 1963592); note: series mostly up to about 92 µM; nearly all actives have a fitted effect of over 50% in size
In short: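 Cells (CHO, stable ADRB2 overexpression) incubated 18-20hr at 37C; compounds added from DMSO; agonist mix (1nM isoproterenol, 100uM IBMX, 25uM Ro-20-1724) added; 0.5hr RT; d2-cAMP and anti-cAMP-cryptate added; 1hr RT; 665/615 nm read.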

[17] = target: D(2) dopamine receptor (Homo sapiens) (UniProt P14416); assay: Dopamine D2 receptor (DRD2) small molecule antagonists, cell-based qHTS assay (AID 1963595; active = well fitted inhibition curve with a large enough effect in the signal ratio in the repeat runs, with a control signal flat; the % refers to the signal ratio)
In short: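 Antagonism was scored as restored cAMP in HEK293-DRD2 cells. These cells were stimulated with 200 nM NKH477 and 12 nM quinpirole for 30 min at room temperature, in the presence of 0.1 mM Ro20-1724.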

[18] = cAMP Responsive Elements (CRE) small molecule antagonists, cell-based qHTS assay (AID 1963591; active = well fitted inhibition curve with a large enough effect in the signal ratio in the repeat runs, not every such curve was filed as active; the % refers to the signal ratio)
In short: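 CRE-bla HEK293T cells plated 18 h, then given compound plus NKH477 at 0.25 uM final for 3 h at 37C. Beta-lactamase reporter read with LiveBLAzer B/G FRET substrate after 2 h at room temperature.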

[19] = p53 small molecule agonists, cell-based qHTS assay with rat liver microsomes (AID 1963578)
In short: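 Quantitative HTS of the Tox21 10K library: p53RE-bla cells, rat liver microsomes plus NADPH at 0.5 mg/mL final each, 16 h at 37 C, beta-lactamase fluorescence detection.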

[20] = target: Gonadotropin-releasing hormone receptor (Homo sapiens) (UniProt P30968); assay: Human gonadotropin-releasing hormone receptor (GnRHR) small molecule agonists, calcium flux assay in GnRHR-HEK293 cells (AID 1920063); note: nearly all actives have a fitted effect of over 35% in size
In short: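 HEK293 cells stably expressing human GnRHR were dye-loaded for 1 h at 37 C. Compound was added in agonist mode and fluorescence (Ex/Em 480/540) recorded kinetically for 3 min. Fifteen concentrations, triplicates.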

Measured: Potency

Chain of KiSS-1 receptor (Homo sapiens) (Q969F8 whole entry, looked up): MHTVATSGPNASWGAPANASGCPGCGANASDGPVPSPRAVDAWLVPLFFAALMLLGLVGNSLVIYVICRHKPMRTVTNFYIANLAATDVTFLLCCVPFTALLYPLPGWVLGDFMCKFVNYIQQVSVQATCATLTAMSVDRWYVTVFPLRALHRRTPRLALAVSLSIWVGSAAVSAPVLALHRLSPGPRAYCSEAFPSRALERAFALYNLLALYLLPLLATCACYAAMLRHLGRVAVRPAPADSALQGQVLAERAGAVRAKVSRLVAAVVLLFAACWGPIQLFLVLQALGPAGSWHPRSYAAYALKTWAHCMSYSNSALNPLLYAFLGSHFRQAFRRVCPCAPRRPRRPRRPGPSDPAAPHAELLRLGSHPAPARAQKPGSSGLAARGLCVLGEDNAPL
Chain of 5-hydroxytryptamine receptor 2A (Homo sapiens) (P28223 whole entry, looked up): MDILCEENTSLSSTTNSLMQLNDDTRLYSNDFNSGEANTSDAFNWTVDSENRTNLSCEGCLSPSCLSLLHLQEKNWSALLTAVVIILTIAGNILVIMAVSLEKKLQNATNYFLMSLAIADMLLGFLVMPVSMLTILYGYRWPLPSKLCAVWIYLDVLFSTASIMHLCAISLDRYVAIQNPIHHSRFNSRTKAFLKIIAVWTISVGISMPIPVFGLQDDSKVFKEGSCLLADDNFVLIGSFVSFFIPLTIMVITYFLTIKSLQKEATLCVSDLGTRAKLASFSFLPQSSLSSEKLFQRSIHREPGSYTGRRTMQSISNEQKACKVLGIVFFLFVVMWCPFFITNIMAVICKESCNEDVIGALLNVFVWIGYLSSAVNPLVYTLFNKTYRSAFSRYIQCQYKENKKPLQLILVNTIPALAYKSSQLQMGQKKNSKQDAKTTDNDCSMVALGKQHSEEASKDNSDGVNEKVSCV
Chain of Muscarinic acetylcholine receptor M1 (Homo sapiens) (P11229 whole entry, looked up): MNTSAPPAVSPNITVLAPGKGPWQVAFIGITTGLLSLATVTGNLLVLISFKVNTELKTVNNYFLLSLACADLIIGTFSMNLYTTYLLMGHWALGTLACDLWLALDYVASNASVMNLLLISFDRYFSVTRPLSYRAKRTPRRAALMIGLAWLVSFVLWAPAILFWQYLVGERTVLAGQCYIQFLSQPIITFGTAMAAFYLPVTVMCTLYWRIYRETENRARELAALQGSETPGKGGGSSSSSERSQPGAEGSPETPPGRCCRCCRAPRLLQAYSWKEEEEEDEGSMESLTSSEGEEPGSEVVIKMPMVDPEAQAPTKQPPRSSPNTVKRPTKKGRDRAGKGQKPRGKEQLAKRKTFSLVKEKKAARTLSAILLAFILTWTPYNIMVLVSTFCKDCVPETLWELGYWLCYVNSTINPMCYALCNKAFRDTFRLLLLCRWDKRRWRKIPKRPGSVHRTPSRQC
Chain of D(2) dopamine receptor (Homo sapiens) (P14416 whole entry, looked up): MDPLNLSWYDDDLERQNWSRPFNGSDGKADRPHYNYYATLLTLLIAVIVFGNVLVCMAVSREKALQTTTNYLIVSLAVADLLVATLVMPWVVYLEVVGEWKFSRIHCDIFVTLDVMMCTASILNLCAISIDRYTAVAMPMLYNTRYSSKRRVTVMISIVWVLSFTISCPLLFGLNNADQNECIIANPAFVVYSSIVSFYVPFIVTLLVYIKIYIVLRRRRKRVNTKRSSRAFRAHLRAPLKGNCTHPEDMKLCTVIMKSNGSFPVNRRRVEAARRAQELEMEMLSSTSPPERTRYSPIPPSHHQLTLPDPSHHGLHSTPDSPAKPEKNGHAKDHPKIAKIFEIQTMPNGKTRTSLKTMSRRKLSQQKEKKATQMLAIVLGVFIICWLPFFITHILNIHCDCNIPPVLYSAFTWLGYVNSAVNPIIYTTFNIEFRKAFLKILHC
Chain of Gonadotropin-releasing hormone receptor (Homo sapiens) (P30968 whole entry, looked up): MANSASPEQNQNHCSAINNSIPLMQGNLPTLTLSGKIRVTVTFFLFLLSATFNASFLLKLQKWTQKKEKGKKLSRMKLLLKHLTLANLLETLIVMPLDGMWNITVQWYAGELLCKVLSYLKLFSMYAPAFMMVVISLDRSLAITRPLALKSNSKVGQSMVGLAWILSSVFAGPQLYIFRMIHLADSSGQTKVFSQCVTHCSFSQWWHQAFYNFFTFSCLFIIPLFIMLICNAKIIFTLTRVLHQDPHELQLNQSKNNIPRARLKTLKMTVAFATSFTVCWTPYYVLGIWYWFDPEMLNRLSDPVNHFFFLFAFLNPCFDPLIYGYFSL
Chain of Beta-2 adrenergic receptor (Homo sapiens) (P07550 whole entry, looked up): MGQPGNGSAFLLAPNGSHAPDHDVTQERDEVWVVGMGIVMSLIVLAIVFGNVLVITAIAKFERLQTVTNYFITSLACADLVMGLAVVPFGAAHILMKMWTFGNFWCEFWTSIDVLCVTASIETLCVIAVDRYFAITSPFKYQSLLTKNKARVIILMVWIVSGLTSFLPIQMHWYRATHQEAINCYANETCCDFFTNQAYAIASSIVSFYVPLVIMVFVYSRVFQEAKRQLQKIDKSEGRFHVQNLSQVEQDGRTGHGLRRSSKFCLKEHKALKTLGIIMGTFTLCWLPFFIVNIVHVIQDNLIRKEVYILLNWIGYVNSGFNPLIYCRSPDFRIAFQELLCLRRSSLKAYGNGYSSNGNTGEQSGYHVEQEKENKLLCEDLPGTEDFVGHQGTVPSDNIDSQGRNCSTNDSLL

CC1(C)CCC(Cc2ccc(Cl)cc2)C1(O)Cn1cncn1 (stereo unspecified)
inactive: [1] | [2] | [3] | [4] | [6] | [7] | [9] | [10] | [11]
active: [5] 45.8 µM | [8] 16.8 µM

CCN(CC)C(=O)[C@@H]1C=C2c3cccc4[nH]cc(c34)C[C@H]2N(C)C1
inactive: [1] | [2] | [3] | [4] | [12] | [5] | [6] | [7] | [13] | [8] | [9]

CSc1ccc(C(=O)C(C)(C)N2CCOCC2)cc1
not listed: [5] | [18] | [19] | [20]
inactive: all other assays above

CC(C)(C)N(NC(=O)c1ccc(Cl)cc1)C(=O)c1ccccc1
not listed: [9] | [12] | [13] | [15] | [16] | [19] | [20]
inactive: all other assays above

COP(=S)(OC)Oc1ccc([N+](=O)[O-])c(C)c1
active: [7] 0.363 µM
not listed: [9] | [11] | [12] | [19] | [20]
inactive: all other assays above

Oc1ccc(C(=C(Cl)Cl)c2ccc(O)cc2)cc1
active: [1] 68.5 µM | [5] 51.2 µM
not listed: [7] | [9] | [11] | [14] | [16] | [18] | [20]
inactive: all other assays above

CCNc1nc(Cl)nc(NC(C)(C)C)n1
not listed: [12] | [13] | [15] | [16] | [19] | [20]
inactive: all other assays above

CN(C)c1ccc(N)cc1
active: [1] 29.9 µM | [2] 8.42 µM
inactive: [3] | [4] | [12] | [19] | [7] | [13] | [8] | [14] | [18]

CCCCN(N=O)C(=N)N[N+](=O)[O-]
active: [13] 37.1 µM
not listed: [2] | [10] | [11] | [15]
inactive: all other assays above

NC(=O)CI
not listed: [2]
inactive: all other assays above

BrCC(Br)(Br)Br
not listed: [2] | [11]
inactive: all other assays above

Cn1sc(Cl)cc1=O
active: [14] 54.9 µM
not listed: [2] | [11]
inactive: all other assays above

CC(Cl)CN(C)C (stereo unspecified)
not listed: [2] | [11] | [16]
inactive: all other assays above

CCCCNP(N)(N)=S
not listed: [2] | [9] | [14]
inactive: all other assays above

c1ccc(OCC2CO2)cc1 (stereo unspecified)
not listed: [2]
inactive: all other assays above

CCCN1CCC[C@@H]2Cc3nc(N)ncc3C[C@H]21
active: [14] 8.49 µM
not listed: [3] | [11] | [20]
inactive: all other assays above

CC(C)Br
not listed: [2] | [14] | [15]
inactive: all other assays above

CC(C)CC(C)N (stereo unspecified)
not listed: [2] | [8] | [9] | [16]
inactive: all other assays above

SCc1ccccc1
not listed: [2] | [8] | [11] | [15]
inactive: all other assays above

CC1(C)CON(Cc2ccccc2Cl)C1=O
not listed: [2]
inactive: all other assays above

CCOP(=O)(SC(C)CC)N1CCSC1=O (stereo unspecified)
not listed: [4] | [12] | [13] | [19] | [20]
inactive: all other assays above

N#CC(C#N)=NNc1cccc(Cl)c1
inactive: [12] | [13] | [8] | [14] | [9] | [10] | [16] | [11] | [17]
active: [1] 8.63 µM | [2] 7.7 µM | [4] 2.45 µM

COc1ccc(C(=O)N2CCCC2=O)cc1
not listed: [4] | [8] | [9] | [10] | [12] | [14] | [20]
inactive: all other assays above

CC(=O)C(Cl)(Cl)Cl
inactive: [4] | [12] | [5] | [14] | [11] | [17]
active: [1] 16.6 µM | [2] 20.9 µM | [7] 24.8 µM

N#Cc1c(Cl)cccc1Cl
not listed: [2] | [8] | [9]
inactive: all other assays above

Clc1ccc2ccccc2c1
not listed: [2]
inactive: all other assays above

S=C=Nc1ccccc1
not listed: [2] | [18]
inactive: all other assays above
